The supplement of paper PMC3334620
Over roughly 33,000 sequences, “E-score (-0.5 to 0.5)” has its median near -0.015; the highest 2% begin near 0.3. Shown is part of a subset that was picked to be rich in the highest values.

molecular target: T1, Abf1 (UniProt P14164); assay: PBM E-score (8-mer binding enrichment) (E-score (-0.5 to 0.5)); higher = stronger / more preferred TF binding; conditions: protein concentration: 200 nM; construct: GST-full length
T1 sequence: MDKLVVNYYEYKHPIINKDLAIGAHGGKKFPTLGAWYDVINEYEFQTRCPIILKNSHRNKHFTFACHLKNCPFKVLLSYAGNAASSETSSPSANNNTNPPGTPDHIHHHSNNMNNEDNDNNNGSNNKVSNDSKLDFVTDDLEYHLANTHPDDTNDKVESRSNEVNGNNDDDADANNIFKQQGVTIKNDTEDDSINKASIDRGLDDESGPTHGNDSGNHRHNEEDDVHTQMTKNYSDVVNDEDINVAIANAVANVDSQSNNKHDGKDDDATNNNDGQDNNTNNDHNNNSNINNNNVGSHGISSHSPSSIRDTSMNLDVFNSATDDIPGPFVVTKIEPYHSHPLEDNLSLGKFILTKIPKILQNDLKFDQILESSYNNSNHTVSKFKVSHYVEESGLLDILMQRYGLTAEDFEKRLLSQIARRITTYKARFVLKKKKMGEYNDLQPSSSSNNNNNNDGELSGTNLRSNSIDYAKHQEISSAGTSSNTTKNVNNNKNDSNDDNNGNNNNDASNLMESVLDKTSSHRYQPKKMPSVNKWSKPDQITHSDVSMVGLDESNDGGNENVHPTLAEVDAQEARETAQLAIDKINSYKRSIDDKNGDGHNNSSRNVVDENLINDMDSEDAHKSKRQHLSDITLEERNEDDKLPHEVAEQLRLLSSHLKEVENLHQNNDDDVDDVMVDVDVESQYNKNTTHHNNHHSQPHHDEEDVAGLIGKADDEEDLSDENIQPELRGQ
How it was run: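 Each ungapped eight-base word and its reverse complement, pooled, received an E-score from the Universal PBM Analysis Suite. Underlying scans, normalised with masliner, recorded fluorescent anti-GST bound to GST-tagged yeast transcription factors. These were applied at about 100-200 nM to universal all-10-mer Agilent arrays double-stranded by primer extension.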

Sequence	PBM E-score
GCGCGCGC	0.197
TATGATCA	0.309
ATTTATCG	0.222
GACACTTA	-0.0374
GTGTGATA	0.327
AAGTCACG	0.268
CTCACCGC	0.0255
AGGCTCTA	-0.247
GTCGTAGA	0.278
TGTGCACA	0.0303
ATCTGCAG	-0.106
ATGCATAC	0.0289
CGATATCA	0.363
AACGTTTA	-0.0328
CACGTCAA	0.0325
AAGAGGAA	-0.0719
AATCATCG	0.179
GTTAGCAA	0.104
AGCGAGAA	-0.0126
AGACAGTG	-0.0919
CAGCGGAC	-0.105
ACGTGGAA	0.118

Sequence	PBM E-score
CTATCACC	0.226
TACACGAA	0.337
CCGTTTTA	0.203
AACACGAA	0.205
AGGGAAGC	-0.197
ACCCGAGT	-0.152
AGCAGTAC	-0.0878
CTCGTATA	0.241
TGACATAA	0.351
TCCACGAA	0.352
CGGAGAAC	-0.184
ATCACTCC	0.345
ACAGGTCA	-0.0348
AAGTGACG	0.352
AGAAGACT	-0.0993
ATAATTAC	0.261
AAATCACT	0.374
AATGTCGA	0.146
CAGCTTTC	-0.00915
ACGTCACA	0.0823
CCCCGCGG	-0.255
AACGATAA	0.294

Sequence	PBM E-score
CCCCATGA	-0.167
AGGCGGAT	-0.0114
ATATAAAC	0.0743
CTCCTCCC	-0.201
ATTTATCA	0.314
CGCCGTTC	0.331
GCACCGTA	0.0841
AAGCTAAC	0.0254
AGTTCGTG	0.326
ACGTACCA	0.0604
AGATACGA	0.223
TATAAATA	0.257
ACCGTACC	0.118
AGTATCGC	0.0404
AACGAACG	0.144
CACGTCAC	0.368
AACACTCG	-0.00319
TCAGCAGA	-0.0392
TTGACAAA	0.182
CGGGCGCA	-0.146
GAGAGTGC	-0.192
CACGGTTC	0.154

Sequence	PBM E-score
CGTGAGTC	0.0135
GAAGCTGA	-0.0959
CATGACGG	0.0231
GATGGGAC	-0.154
TATCACAA	0.25
AGTGGATA	0.0619
AAAACGAC	0.323
CCATTTAG	-0.118
GAGTGTCC	-0.0553
CGAGCGGC	-4e-05
CAGGCTGA	-0.188
AATACTTC	-0.0521
AGTGACCG	0.125
CCTGACGA	0.214
ACATGTCA	0.221
ATTGACAC	-0.12
CCCTCTAA	-0.23
CTATGTCA	0.31
TCATGGGA	-0.042
ATCGTCAC	0.389
